Here are results for eight molecules from PubChem BioAssay (NCATS).

A number with no mark means an inactive call. Results filed as inconclusive are left out. The source made the active and inactive calls. Unless noted, calls come from the whole dose curve; as a rule, active = well fitted curve in either direction with a large enough effect (not every such curve was filed as active); inconclusive = small, poorly fitted or top-dose-only effect, or another doubt; inactive = flat fitted curve, though single readings scatter.

For assay [1], the target named is Lysosomal acid glucosylceramidase (Homo sapiens) (UniProt P04062). The assay is described as follows: Glucocerebrosidase-p2 (AID 348; in the data active = potency below about 10 µM; note: potency is the fitted concentration of half-maximal effect). The settings on record: purified GBA, blue fluorogenic substrate, 40 min. In short, it runs like this:
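Normal human glucocerebrosidase (0.2 nM) with blue fluorogenic substrate (80 uM final) in citrate/phosphate pH 5.9 with 10mM sodium taurocholate, 0.01% tween-20; 40 min RT, NaOH/glycine stop; fluorescence Ex 365/Em 440; AC50 from a titration from 0.6 nM upwards.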

The nature of assay [2]: AP1 Signaling Pathway (AID 357).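 Note: ME-180 reporter cells stimulated with EGF at its EC50 level; % is set by controls: 0 for no effect and ±100 for the full control effect.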 The settings on record: ME-180 AP-1-bla reporter, EGF-induced, beta-lactamase ratio, 5 h; at 7.69 µM (top of the series) unless noted. In short, it runs like this:
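In this screen, ME-180 cells in Opti-MEM with 0.5% dialyzed FBS received EC50 EGF and compound titrations for 5 h. AP-1 reporter beta-lactamase was detected via CCF4 ratio, giving AC50 for positive and negative modulators.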

Assay [3] concerns the target Cytochrome P450 1A2 (Homo sapiens) (UniProt P05177). Put plainly: p450-cyp1a2 (AID 410; calls by dose curve; note: potency is the fitted concentration of half-maximal effect). The settings on record: recombinant CYP1A2, luciferin-ME demethylation, luminescence; series mostly up to 11.4 µM. In a few lines: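 O-Demethylation of luciferin 6' methyl ether by human CYP1A2 is monitored as luciferase luminescence. Substrate sits at Km (100uM); enzyme is 20nM. Values are scaled to 57 uM furafylline as maximal inhibition.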

Assay [4] is described as follows: NFAT Signaling Pathway (AID 444).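 Note: carbachol stimulus at about its EC50 of 1 µM final; % is set by controls: 0 for no effect and ±100 for the full control effect.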 The note with it: Jurkat NFAT-bla M1, carbachol, beta-lactamase ratio, 5 h; at 7.69 µM (top of the series) unless noted. In short, it runs like this: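 Read-out: CCF4 FRET ratio (460 nm/530 nm) after 1 h RT dye loading, used for %activity and AC50 from titration series. Cells: Jurkat NFAT-β-lactamase/M1 line, treated with compound plus 1 uM carbachol for 5 h, 37 °C.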

Assay [5] in a line: Stat Signaling Pathway (AID 446).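 Note: ME-180 cervical cancer cells given 40 pM IL-6 alongside compound; SIE-controlled beta-lactamase reporter measured as 460/530 nm FRET emission ratio; % is set by controls: 0 for no effect and ±100 for the full control effect.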 The settings on record: ME-180 SIE beta-lactamase reporter, IL-6 stimulated, 5 h; at 7.69 µM (top of the series) unless noted. In short, it runs like this:
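FRET read-out (405 nm excitation, 460/530 nm emission) of a beta-lactamase reporter under a STAT-inducible element in ME-180 cervical carcinoma cells. Cells with compound receive 40 pM IL-6 for 5 h. Values are normalised to AC90 stimulation and AC90 JAK-inhibitor controls.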

Assay [6] deals with Mitogen-activated protein kinase 10 (Mus musculus) (UniProt Q61831). The assay is described as follows: JNK3 AlphaScreen Assay (AID 530).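 Note: kinase came from lysate of stimulated human HepG2 cells; signal reports phosphorylation of biotinylated GST-cJun 1-79 at Ser73 with 10 µM ATP; % is set by controls: 0 for no effect and ±100 for the full control effect.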 The settings on record: JNK3 lysate, c-Jun phosphorylation; series mostly up to 11.4 µM. In short, it runs like this: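 qHTS titrations with 15 min compound pre-incubation before adding ATP (10 uM final). Read-out: AlphaScreen of Ser73-phosphorylated biotin-GST-cJun using HepG2 lysate JNK3 activated by IL-1β and TNFα.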
A general note: In Alpha technology, singlet oxygen from a donor bead excites a nearby acceptor bead.

Assay [7] deals with 3',5'-cyclic-AMP phosphodiesterase 4B (Homo sapiens) (UniProt Q07343). The assay is described as follows: qHTS Assay for Inhibitors of PDE-IV (AID 607; active = well fitted activation curve with a large enough effect in the main read-out, with a control signal flat, not every such curve was filed as active; note: % of control where 0% means no effect). The note with it: HEK293 ACTOne CNG channel cells, membrane potential fluorescence; series mostly up to 22.9 µM. In short, it runs like this: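 Cell-based read-out of cAMP via a modified cyclic nucleotide-gated channel and membrane potential dye (535/590 nm) in HEK293 cells expressing PDE4 endogenously. Compounds tested up to 22.9 uM final; 100 uM RO 20-1724 reference.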

The target in assay [8] is Cytochrome P450 3A4 (Homo sapiens) (UniProt P08684). The assay is described as follows: qHTS Assay for Activators of Cytochrome P450 3A4 (AID 885; active = well fitted curve in the direction sought with a large enough effect; an effect the other way counts as inactive or inconclusive; note: nearly all actives have a fitted effect of over 65% in size). The settings on record: recombinant CYP3A4, Luciferin-PPXE luminescence, 60 min; series mostly up to 11.4 µM. In a few lines: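 Luminescent readout of luciferin formed from 25 uM Luciferin-PPXE (KM level) by 20 nM CYP3A4 in 200 mM KPO4, with 60 min NADPH-driven reaction at room temperature after 10 min compound exposure. Ketoconazole (57 uM) defined 100% inhibition.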

The target in assay [9] is Glucocorticoid receptor (Homo sapiens) (UniProt P04150). Put plainly: GR-GFP Redistribution (AID 450;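 active = compounds whose dose series gives a full or clear partial fitted curve of increased nuclear translocation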; note: potency is the fitted concentration of half-maximal effect). The note with it: U2OS GR-GFP nuclear translocation, laser cytometry, 2 h.
The target is the same in assay [10]. The assay is described as follows: GR-EFC Redistribution (AID 451; calls by dose curve; note: potency is the fitted concentration of half-maximal effect). The settings on record: CHO-K1 GR-EFC translocation, beta-gal luminescence, 2 h. In a few lines: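 Translocation of GR-ED fusion to nuclear EA restores b-gal, read by luminescence after 1 h room-temperature detection. Engineered CHO-K1 biosensor cells, 1,000/well, exposed 2 h at 37 C to titrations up to 46 uM final.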

The nature of assay [11]: qHTS Assay for Identification of Small Molecule Agonists for Hypoxia Response Element Signaling Pathway (AID 914; active = well fitted activation curve with a large enough effect in the signal ratio, with a control signal flat, not every such curve was filed as active; the % refers to the signal ratio; note: % of control where 0% means no effect). The note with it: ME-180 (cervical carcinoma) HRE-bla reporter, beta-lactamase ratio, CoCl2, 17 h; activation: stronger effect = higher value. In a few lines:
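In Opti-MEM containing 0.5% dialyzed FBS and 10 mM HEPES, ME-180 HRE-bla cells received a compound titration and EC50 CoCl2. They were incubated 17 hours, then CCF4-loaded 2.5 hours at room temperature before ratio reading.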
For orientation: qHTS replaces the single test concentration by a dilution series.

The target of assay [12] is Cytochrome P450 2C9 (Homo sapiens) (UniProt P11712). Put plainly: qHTS Assay for Inhibitors and Substrates of Cytochrome P450 2C9 (AID 883; active = well fitted curve in the direction sought with a large enough effect; an effect the other way counts as inactive or inconclusive; note: potency is the fitted concentration of half-maximal effect; nearly all actives have a fitted effect of over 60% in size). The note with it: recombinant CYP2C9, luciferin-H luminescence, 60 min; series mostly up to 11.4 µM. In a few lines: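 Luminescent read-out of deoxyluciferin hydroxylation, normalized to 57uM sulphaphenazole (AC100). Reaction: 10nM enzyme, 100uM Luciferin-H (equal to KM), 25mM KPO4, 10 min compound preincubation, then 60 min with NADPH regeneration, both at 37C.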

Assay [13] concerns the target Cytochrome P450 3A4 (Homo sapiens) (UniProt P08684). The assay is described as follows: qHTS Assay for Inhibitors and Substrates of Cytochrome P450 3A4 (AID 884; active = well fitted curve in the direction sought with a large enough effect; an effect the other way counts as inactive or inconclusive; note: potency is the fitted concentration of half-maximal effect; nearly all actives have a fitted effect of over 50% in size). The note with it: recombinant CYP3A4, Luciferin-PPXE luminescence; series mostly up to 57.1 µM. In a few lines: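 Luminescent readout of luciferin produced by CYP3A4 (20 nM) dealkylation of Luciferin-PPXE, 25 uM (its KM). NADPH-driven reaction ran 60 min at RT after 10 min compound preincubation; data scaled to 57 uM ketoconazole as 100% inhibition.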

For assay [14], the target named is Cytochrome P450 2C19 (Homo sapiens) (UniProt P33261). The assay is described as follows: qHTS Assay for Inhibitors and Substrates of Cytochrome P450 2C19 (AID 899; active = well fitted curve in the direction sought with a large enough effect; an effect the other way counts as inactive or inconclusive; note: potency is the fitted concentration of half-maximal effect; nearly all actives have a fitted effect of over 60% in size). The settings on record: recombinant CYP2C19, luciferin-H EGE luminescence; series mostly up to 11.4 µM. In short, it runs like this:
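Luminescence readout of luciferin formed from 10uM Luciferin-H EGE (KM level) by 5 nM CYP2C19 in 50mM KPO4. 60 min NADPH-driven reaction at 37C after 10 min compound preincubation; data scaled to 57uM ketoconazole inhibition.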

Sequence of Cytochrome P450 1A2 (Homo sapiens) (P05177 whole entry, looked up): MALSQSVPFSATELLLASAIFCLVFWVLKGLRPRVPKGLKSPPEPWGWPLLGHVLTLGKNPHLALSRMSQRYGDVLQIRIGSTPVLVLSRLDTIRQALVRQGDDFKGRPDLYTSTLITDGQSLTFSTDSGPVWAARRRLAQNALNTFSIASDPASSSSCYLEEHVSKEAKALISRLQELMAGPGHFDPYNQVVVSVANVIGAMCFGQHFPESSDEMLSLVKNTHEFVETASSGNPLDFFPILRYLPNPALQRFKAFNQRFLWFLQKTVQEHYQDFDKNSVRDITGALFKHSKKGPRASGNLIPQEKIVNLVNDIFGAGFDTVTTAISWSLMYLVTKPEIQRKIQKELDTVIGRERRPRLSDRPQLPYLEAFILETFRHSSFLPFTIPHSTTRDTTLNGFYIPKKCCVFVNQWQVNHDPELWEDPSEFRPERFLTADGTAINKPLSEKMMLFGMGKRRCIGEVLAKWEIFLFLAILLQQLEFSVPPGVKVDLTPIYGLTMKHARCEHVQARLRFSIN
Sequence of Lysosomal acid glucosylceramidase (Homo sapiens) (P04062 whole entry, looked up): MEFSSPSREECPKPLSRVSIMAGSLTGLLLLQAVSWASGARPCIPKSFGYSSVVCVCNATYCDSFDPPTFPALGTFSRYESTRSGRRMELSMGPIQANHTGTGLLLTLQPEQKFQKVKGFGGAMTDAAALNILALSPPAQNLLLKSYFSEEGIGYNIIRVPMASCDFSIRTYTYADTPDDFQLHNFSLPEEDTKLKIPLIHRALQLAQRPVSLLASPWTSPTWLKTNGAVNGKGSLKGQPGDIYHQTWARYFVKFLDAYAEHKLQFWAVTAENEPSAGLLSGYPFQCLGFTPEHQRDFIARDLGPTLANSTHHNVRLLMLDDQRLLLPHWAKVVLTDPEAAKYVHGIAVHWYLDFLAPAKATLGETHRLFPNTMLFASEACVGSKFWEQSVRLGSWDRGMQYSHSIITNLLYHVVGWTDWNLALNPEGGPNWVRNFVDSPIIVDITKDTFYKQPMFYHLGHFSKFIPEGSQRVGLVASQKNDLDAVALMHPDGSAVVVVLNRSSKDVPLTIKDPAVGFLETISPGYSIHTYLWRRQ
Sequence of Cytochrome P450 3A4 (Homo sapiens) (P08684 whole entry, looked up): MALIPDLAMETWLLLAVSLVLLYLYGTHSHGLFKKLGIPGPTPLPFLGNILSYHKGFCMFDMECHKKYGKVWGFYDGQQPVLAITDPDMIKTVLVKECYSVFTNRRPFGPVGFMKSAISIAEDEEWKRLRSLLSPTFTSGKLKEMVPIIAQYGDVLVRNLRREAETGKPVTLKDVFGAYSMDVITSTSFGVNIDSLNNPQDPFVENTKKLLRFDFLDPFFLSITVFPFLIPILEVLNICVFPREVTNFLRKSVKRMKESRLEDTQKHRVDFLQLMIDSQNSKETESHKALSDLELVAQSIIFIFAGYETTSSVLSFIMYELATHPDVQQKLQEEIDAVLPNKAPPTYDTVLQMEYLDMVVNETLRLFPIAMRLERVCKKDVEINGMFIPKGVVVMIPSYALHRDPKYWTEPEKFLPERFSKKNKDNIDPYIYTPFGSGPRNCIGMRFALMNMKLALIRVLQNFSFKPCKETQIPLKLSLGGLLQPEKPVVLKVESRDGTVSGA
Sequence of 3',5'-cyclic-AMP phosphodiesterase 4B (Homo sapiens) (Q07343 whole entry, looked up): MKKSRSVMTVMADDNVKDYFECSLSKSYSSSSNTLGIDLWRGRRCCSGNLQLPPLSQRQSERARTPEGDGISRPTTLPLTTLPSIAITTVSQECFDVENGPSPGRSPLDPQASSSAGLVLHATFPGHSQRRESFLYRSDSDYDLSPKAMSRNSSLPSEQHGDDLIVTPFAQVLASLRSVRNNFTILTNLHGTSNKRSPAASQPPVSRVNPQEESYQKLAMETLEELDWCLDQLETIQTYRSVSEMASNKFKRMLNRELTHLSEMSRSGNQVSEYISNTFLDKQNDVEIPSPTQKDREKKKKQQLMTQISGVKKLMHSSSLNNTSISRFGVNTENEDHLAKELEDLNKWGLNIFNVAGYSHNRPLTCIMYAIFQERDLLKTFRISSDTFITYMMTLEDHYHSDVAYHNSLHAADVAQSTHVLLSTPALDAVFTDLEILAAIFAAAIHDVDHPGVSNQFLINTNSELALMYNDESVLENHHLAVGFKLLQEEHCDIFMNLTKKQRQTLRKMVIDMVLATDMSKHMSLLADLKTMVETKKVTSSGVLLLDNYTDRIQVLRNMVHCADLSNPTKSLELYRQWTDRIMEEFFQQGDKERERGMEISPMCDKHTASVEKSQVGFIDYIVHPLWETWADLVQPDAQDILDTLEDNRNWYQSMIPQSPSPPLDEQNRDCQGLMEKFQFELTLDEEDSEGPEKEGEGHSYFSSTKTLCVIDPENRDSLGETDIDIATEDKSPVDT
Sequence of Glucocorticoid receptor (Homo sapiens) (P04150 whole entry, looked up, the tested form may be a part): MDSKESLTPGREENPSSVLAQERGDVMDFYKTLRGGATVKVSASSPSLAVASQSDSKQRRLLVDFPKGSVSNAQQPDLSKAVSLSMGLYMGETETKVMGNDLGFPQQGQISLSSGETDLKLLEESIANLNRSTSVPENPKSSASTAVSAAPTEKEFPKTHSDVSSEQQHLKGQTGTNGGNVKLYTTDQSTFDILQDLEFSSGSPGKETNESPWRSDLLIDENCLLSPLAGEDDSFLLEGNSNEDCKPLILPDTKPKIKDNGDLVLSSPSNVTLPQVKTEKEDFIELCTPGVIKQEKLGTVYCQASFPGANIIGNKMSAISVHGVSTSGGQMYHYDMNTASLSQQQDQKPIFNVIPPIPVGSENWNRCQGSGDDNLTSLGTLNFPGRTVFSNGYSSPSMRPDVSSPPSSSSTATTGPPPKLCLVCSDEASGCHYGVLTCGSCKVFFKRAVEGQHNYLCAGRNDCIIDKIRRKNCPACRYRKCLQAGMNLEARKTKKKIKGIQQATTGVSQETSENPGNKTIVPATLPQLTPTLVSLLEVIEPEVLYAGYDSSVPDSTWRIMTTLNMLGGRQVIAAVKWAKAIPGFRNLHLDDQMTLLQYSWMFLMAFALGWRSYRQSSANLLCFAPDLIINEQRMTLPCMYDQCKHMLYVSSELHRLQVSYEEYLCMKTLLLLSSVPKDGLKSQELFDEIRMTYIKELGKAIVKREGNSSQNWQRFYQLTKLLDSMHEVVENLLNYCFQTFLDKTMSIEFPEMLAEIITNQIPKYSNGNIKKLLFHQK
Sequence of Cytochrome P450 2C19 (Homo sapiens) (P33261 whole entry, looked up): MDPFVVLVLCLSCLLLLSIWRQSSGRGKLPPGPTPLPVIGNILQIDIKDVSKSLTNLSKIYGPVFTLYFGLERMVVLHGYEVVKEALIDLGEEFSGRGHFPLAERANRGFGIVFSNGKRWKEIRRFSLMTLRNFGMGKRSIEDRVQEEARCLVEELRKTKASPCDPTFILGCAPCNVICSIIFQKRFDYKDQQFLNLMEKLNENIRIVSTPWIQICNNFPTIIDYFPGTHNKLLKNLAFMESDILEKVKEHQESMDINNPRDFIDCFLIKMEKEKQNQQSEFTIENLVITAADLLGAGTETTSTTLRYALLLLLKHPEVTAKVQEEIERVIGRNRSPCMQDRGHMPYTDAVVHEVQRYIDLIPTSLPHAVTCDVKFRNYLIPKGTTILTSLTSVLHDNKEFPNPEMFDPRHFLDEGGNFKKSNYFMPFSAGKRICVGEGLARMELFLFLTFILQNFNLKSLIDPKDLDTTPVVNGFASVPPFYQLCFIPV
Sequence of Cytochrome P450 2C9 (Homo sapiens) (P11712 whole entry, looked up): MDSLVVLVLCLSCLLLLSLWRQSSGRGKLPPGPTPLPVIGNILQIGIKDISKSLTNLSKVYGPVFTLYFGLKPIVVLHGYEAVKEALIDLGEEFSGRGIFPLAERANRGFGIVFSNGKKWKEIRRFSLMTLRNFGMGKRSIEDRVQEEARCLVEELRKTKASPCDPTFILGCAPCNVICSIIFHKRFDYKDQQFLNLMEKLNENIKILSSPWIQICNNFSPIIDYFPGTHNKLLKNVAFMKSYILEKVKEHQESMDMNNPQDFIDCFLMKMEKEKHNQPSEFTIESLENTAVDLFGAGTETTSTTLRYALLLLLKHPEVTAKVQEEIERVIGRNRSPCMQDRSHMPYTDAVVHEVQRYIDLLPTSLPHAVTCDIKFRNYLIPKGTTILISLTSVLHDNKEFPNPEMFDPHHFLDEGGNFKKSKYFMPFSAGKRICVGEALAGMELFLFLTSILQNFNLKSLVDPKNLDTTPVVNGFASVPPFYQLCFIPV

For the molecule `CO[C@@H]1/C=C\O[C@]2(C)Oc3c(C)c(O)c4c(O)c(cc(O)c4c3C2=O)NC(=O)/C(C)=C\C=C/[C@H](C)[C@@H](O)[C@H](C)[C@H](O)[C@H](C)[C@H](OC(C)=O)[C@@H]1C`, the Potency in assay [1] was more than 11.4 µM. Further, the activity change, negative = inhibition in assay [2] was 1.83%; in assay [4], -26.6%. The Potency entry in assay [3], in assay [6], in assay [7] and in assay [8] was “inactive” in each case. In addition, the activity, negative = inhibition in [5] is -1.99%.

For `N[C@@](CCc1ccccc1)(C(=O)O)c1ccccc1`, the Potency was more than 11.4 µM in [1], more than 46 µM in assay [9] and more than 9.22 µM in assay [10]. For the same molecule, the activity change, negative = inhibition was 4.96% in assay [2] and 3.42% in [4]. The Potency result in assay [3], in assay [6] and in [7] was “inactive” each time.

As for `COc1ccc(C(=O)N2CCC3(CCCN(C(=O)Nc4cccc(F)c4)C3)CC2)cc1`, the Potency in [1] is more than 11.4 µM; in assay [3], 20 µM (active); in [10], more than 46 µM. Besides, the activity change, negative = inhibition in assay [2] is -10.3%; in [4], 5.86%. Moreover, in assay [5], the activity, negative = inhibition was -13.8%. The Potency result in assay [6] was “inactive”. In assay [11], the activation is -19.5%.

In the case of `CC1=NN(c2ccc(S(=O)(=O)O)cc2)C(=O)/C1=C\c1ccc(Cl)cc1`, in [1], the Potency is more than 11.4 µM. Also, the activity change, negative = inhibition was 3.84% in assay [2], -8.9% [at 2.29 µM] in [3] and 7.84% in [4]. Further, the activity, negative = inhibition in assay [5] was -1.78%. The Potency entry in [6] and in assay [7] was “inactive” throughout.

As for `COc1ccccc1CCn1c(=O)c(-c2ccc(F)cc2)nc2cncnc21`, the Potency in assay [1] is more than 11.4 µM; in assay [3], 1 µM (active); in assay [9], more than 9.22 µM; in assay [10] it was more than 46 µM; in assay [12], 3.98 µM (active); in assay [13] it was 3.98 µM (active). Also, the Potency in assay [14] was 0.316 µM (active). Also, the activity change, negative = inhibition in assay [2] was -8.06%; in assay [4], -26.6%. Also, the Potency entry in assay [6] and in assay [8] was “inactive” throughout.

On to `Cc1ccc(C)c(/C(=N\N=C(N)N)C2CC2)c1`, for which the Potency is more than 11.4 µM in [1], more than 46 µM in [9] and more than 9.22 µM in [10]. The activity change, negative = inhibition in assay [2] was -1.56%; in assay [3] it was 1.1% [at 2.29 µM]. Besides, the activity, negative = inhibition in [5] is 4.46%. For the same molecule, the Potency result in assay [6] and in [7] was “inactive” in each case.

Take `CC(C)c1ccc(/C(C(=O)O)=C(\O)C(=O)O)cc1`: the Potency in [1] was more than 11.4 µM; in assay [9], more than 46 µM; in [10], more than 9.22 µM. Also, the activity change, negative = inhibition in assay [2] is -1.43%. The Potency entry in [3], in assay [6] and in assay [7] was “inactive” each time. In assay [5], the activity, negative = inhibition is -0.351%.

`Cc1cccc(C)c1NC(=O)Nc1ccc(S(N)(=O)=O)cc1`: the Potency is more than 11.4 µM in [1], more than 46 µM in assay [9] and more than 9.22 µM in assay [10]. Also, the activity change, negative = inhibition in [2] was 3.48%; in assay [3], -10.8% [at 2.29 µM]; in assay [4], 11%. Further, the Potency result in assay [6] and in assay [7] was “inactive” each time. The activation in assay [11] was 13.8%.
